# Results reported in PubChem BioAssay AID1159580 (chemical genetic matrix, 2015).
# About 2,000 (36%) of roughly 5,500 compounds were called active. Roughly 18% stayed inconclusive and do not appear here. The list shows a part of the results. Unmarked numbers belong to inactive results. Rule as the data show it: active = normalized growth mostly below about 0.91 (no sharp cut-off); inconclusive = no clear call, values can overlap the other calls; inactive = mostly above about 0.92.
# Assay: chemical genetic growth profiling, strain panel (AID 1159580);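 also: tested at 20 µM; growth read once vehicle control cultures reached saturation at 30 °C; 1 = growth at the plate median or of vehicle wells; lower values mean less growth of the strain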
# Conditions: growth OD
# [1] = S. cerevisiae deletion strains, locus YHR030C, strain SLT2, hits give low values
# [2] = S. cerevisiae deletion strains, locus YHR079C, strain IRE1, hits give low values
# [3] = S. cerevisiae deletion strains, locus YJL095W, strain BCK1, hits give low values
# [4] = S. cerevisiae deletion strains, locus YJR066W, strain TOR1, hits give low values
# [5] = S. cerevisiae deletion strains, locus YLR113W, strain HOG1, hits give low values
# [6] = S. cerevisiae deletion strains, locus YNL183C, strain NPR1, hits give low values
# [7] = S. cerevisiae deletion strains, locus YOR231W, strain MKK1, hits give low values
# [8] = S. cerevisiae deletion strains, locus YPL256C, strain CLN2, hits give low values
# [9] = S. cerevisiae deletion strains, locus YDL101C, strain DUN1, hits give low values
structure (smiles),measurement,setting,value
CNCC[C@H](Oc1cccc2ccccc12)c1cccs1,normalized growth,[1],0.991
same,normalized growth,[2],0.993
same,normalized growth,[3],1
same,normalized growth,[4],0.924
same,normalized growth,[5],1.02
same,normalized growth,[6],0.938
same,normalized growth,[7],0.988
same,normalized growth,[8],0.987
CNC(=O)Sc1c(-c2ccc(Cl)cc2)nn(C(=O)NC)c1SC,normalized growth,"S. cerevisiae deletion strains, locus YAR019C, strain CDC15, hits give low values",0.979
same,normalized growth,"S. cerevisiae deletion strains, locus YBL105C, strain PKC1, hits give low values",0.961
same,normalized growth,"S. cerevisiae deletion strains, locus YBR135W, strain CKS1, hits give low values",0.949
same,normalized growth,"S. cerevisiae deletion strains, locus YBR136W, strain MEC1, hits give low values",0.952
same,normalized growth,"S. cerevisiae deletion strains, locus YBR160W, strain CDC28, hits give low values",0.961
same,normalized growth,"S. cerevisiae deletion strains, locus YDL017W, strain CDC7, hits give low values",0.949
same,normalized growth,"S. cerevisiae deletion strains, locus YDL028C, strain MPS1, hits give low values",0.941
same,normalized growth,[9],0.958
same,normalized growth,"S. cerevisiae deletion strains, locus YDL108W, strain KIN28, hits give low values",0.94
same,normalized growth,"S. cerevisiae deletion strains, locus YDL132W, strain cdc53, hits give low values",0.978
same,normalized growth,"S. cerevisiae deletion strains, locus YDL214C, strain PRR2, hits give low values",0.319 (active)
same,normalized growth,"S. cerevisiae deletion strains, locus YDR052C, strain DBF4, hits give low values",0.939
same,normalized growth,"S. cerevisiae deletion strains, locus YDR054C, strain cdc34, hits give low values",0.985
same,normalized growth,"S. cerevisiae deletion strains, locus YDR226W, strain ADK1, hits give low values",0.952
same,normalized growth,"S. cerevisiae deletion strains, locus YDR477W, strain SNF1, hits give low values",0.428 (active)
same,normalized growth,"S. cerevisiae deletion strains, locus YER123W, strain YCK3, hits give low values",0.199 (active)
same,normalized growth,"S. cerevisiae deletion strains, locus YER133W, strain GLC7, hits give low values",0.485 (active)
same,normalized growth,"S. cerevisiae deletion strains, locus YFL009W, strain cdc4, hits give low values",0.962
same,normalized growth,"S. cerevisiae deletion strains, locus YFL029C, strain CAK1, hits give low values",0.974
same,normalized growth,"S. cerevisiae deletion strains, locus YFR003C, strain YPI1, hits give low values",0.946
same,normalized growth,"S. cerevisiae deletion strains, locus YFR019W, strain FAB1, hits give low values",0.264 (active)
same,normalized growth,"S. cerevisiae deletion strains, locus YFR028C, strain CDC14, hits give low values",0.985
same,normalized growth,"S. cerevisiae deletion strains, locus YGR040W, strain KSS1, hits give low values",0.413 (active)
same,normalized growth,"S. cerevisiae deletion strains, locus YGR052W, strain FMP48, hits give low values",0.315 (active)
same,normalized growth,"S. cerevisiae deletion strains, locus YGR092W, strain DBF2, hits give low values",0.266 (active)
same,normalized growth,[1],0.335 (active)
same,normalized growth,[2],0.324 (active)
same,normalized growth,"S. cerevisiae deletion strains, locus YHR082C, strain KSP1, hits give low values",0.353 (active)
same,normalized growth,"S. cerevisiae deletion strains, locus YHR205W, strain SCH9, hits give low values",0.446 (active)
same,normalized growth,"S. cerevisiae deletion strains, locus YIL147C, strain SLN1, hits give low values",0.934
same,normalized growth,[3],0.256 (active)
same,normalized growth,"S. cerevisiae deletion strains, locus YJL128C, strain PBS2, hits give low values",0.911
same,normalized growth,"S. cerevisiae deletion strains, locus YJL157C, strain FAR1, hits give low values",0.315 (active)
same,normalized growth,"S. cerevisiae deletion strains, locus YJR016C, strain ILV3, hits give low values",0.969
same,normalized growth,"S. cerevisiae deletion strains, locus YJR066W, strain TOR1 (second series), hits give low values",0.286 (active)
same,normalized growth,[4],0.302 (active)
same,normalized growth,"S. cerevisiae deletion strains, locus YKL048C, strain ELM1, hits give low values",0.545 (active)
same,normalized growth,"S. cerevisiae deletion strains, locus YKL067W, strain YNK1, hits give low values",0.335 (active)
same,normalized growth,"S. cerevisiae deletion strains, locus YKL101W, strain HSL1, hits give low values",0.378 (active)
same,normalized growth,"S. cerevisiae deletion strains, locus YKL193C, strain SDS22, hits give low values",0.97
same,normalized growth,"S. cerevisiae deletion strains, locus YKL203C, strain TOR2, hits give low values",0.491 (active)
same,normalized growth,[5],0.284 (active)
same,normalized growth,"S. cerevisiae deletion strains, locus YLR133W, strain CKI1, hits give low values",0.397 (active)
same,normalized growth,"S. cerevisiae deletion strains, locus YLR403W, strain SFP1, hits give low values",0.482 (active)
same,normalized growth,"S. cerevisiae deletion strains, locus YML070W, strain DAK1, hits give low values",0.297 (active)
same,normalized growth,"S. cerevisiae deletion strains, locus YMR001C, strain CDC5, hits give low values",0.971
same,normalized growth,"S. cerevisiae deletion strains, locus YMR205C, strain PFK2 (second series), hits give low values",0.461 (active)
same,normalized growth,"S. cerevisiae deletion strains, locus YMR277W, strain FCP1, hits give low values",0.979
same,normalized growth,"S. cerevisiae deletion strains, locus YNL006W, strain LST8, hits give low values",0.971
same,normalized growth,"S. cerevisiae deletion strains, locus YNL020C, strain ARK1, hits give low values",0.342 (active)
same,normalized growth,"S. cerevisiae deletion strains, locus YNL161W, strain CBK1, hits give low values",0.954
same,normalized growth,[6],0.274 (active)
same,normalized growth,"S. cerevisiae deletion strains, locus YNL207W, strain RIO2, hits give low values",0.964
same,normalized growth,"S. cerevisiae deletion strains, locus YNL222W, strain SSU72, hits give low values",0.969
same,normalized growth,"S. cerevisiae deletion strains, locus YNL307C, strain MCK1 (second series), hits give low values",0.233 (active)
same,normalized growth,"S. cerevisiae deletion strains, locus YOL078W, strain AVO1, hits give low values",0.981
same,normalized growth,"S. cerevisiae deletion strains, locus YOL136C, strain PFK27, hits give low values",0.316 (active)
same,normalized growth,"S. cerevisiae deletion strains, locus YOR061W, strain CKA2, hits give low values",0.355 (active)
same,normalized growth,"S. cerevisiae deletion strains, locus YOR119C, strain RIO1, hits give low values",0.467 (active)
same,normalized growth,[7],0.315 (active)
same,normalized growth,"S. cerevisiae deletion strains, locus YOR329C, strain SCD5, hits give low values",0.977
same,normalized growth,"S. cerevisiae deletion strains, locus YPL031C, strain PHO85, hits give low values",0.422 (active)
same,normalized growth,"S. cerevisiae deletion strains, locus YPL153C, strain RAD53, hits give low values",0.337 (active)
same,normalized growth,"S. cerevisiae deletion strains, locus YPL204W, strain HRR25, hits give low values",0.399 (active)
same,normalized growth,"S. cerevisiae deletion strains, locus YPL209C, strain IPL1, hits give low values",0.97
same,normalized growth,[8],0.368 (active)
same,normalized growth,"S. cerevisiae deletion strains, locus YPR025C, strain CCL1, hits give low values",0.973
same,normalized growth,"S. cerevisiae deletion strains, locus YPR106W, strain ISR1, hits give low values",0.994
same,normalized growth,"S. cerevisiae deletion strains, locus YPR111W, strain DBF20, hits give low values",0.982
same,normalized growth,"S. cerevisiae deletion strains, strain NNK1, hits give low values",0.996
same,normalized growth,"S. cerevisiae deletion strains, strain TSCII, hits give low values",0.977
O=[N+]([O-])c1ccc(C(O)C(O)CO)cc1 (stereo unspecified),normalized growth,"S. cerevisiae deletion strains, locus YAL013W, strain DEP1, hits give low values",0.974
same,normalized growth,"S. cerevisiae deletion strains, locus YBR229C, strain ROT2, hits give low values",0.981
same,normalized growth,[9],1.01
same,normalized growth,"S. cerevisiae deletion strains, locus YDR150W, strain NUM1, hits give low values",1
same,normalized growth,"S. cerevisiae deletion strains, locus YEL061C, strain CIN8, hits give low values",1
same,normalized growth,"S. cerevisiae deletion strains, locus YGR078C, strain PAC10, hits give low values",0.996
same,normalized growth,[1],1.07
same,normalized growth,"S. cerevisiae deletion strains, locus YHR087W, strain rtc3, hits give low values",0.958
same,normalized growth,"S. cerevisiae deletion strains, locus YJL187C, strain SWE1, hits give low values",0.993
same,normalized growth,"S. cerevisiae deletion strains, locus YJR043C, strain POL32, hits give low values",0.987
same,normalized growth,"S. cerevisiae deletion strains, locus YJR075W, strain HOC1, hits give low values",0.988
same,normalized growth,"S. cerevisiae deletion strains, locus YLR039C, strain RIC1, hits give low values",0.974
same,normalized growth,"S. cerevisiae deletion strains, locus YLR058C, strain SHM2 (second series), hits give low values",0.988
same,normalized growth,"S. cerevisiae deletion strains, locus YLR085C, strain ARP6, hits give low values",0.986
same,normalized growth,"S. cerevisiae deletion strains, locus YLR262C, strain YPT6, hits give low values",0.963
same,normalized growth,"S. cerevisiae deletion strains, locus YML094W, strain GIM5, hits give low values",0.99
same,normalized growth,"S. cerevisiae deletion strains, locus YMR219W, strain ESC1, hits give low values",0.994
same,normalized growth,"S. cerevisiae deletion strains, locus YMR263W, strain SAP30, hits give low values",1
same,normalized growth,"S. cerevisiae deletion strains, locus YMR307W, strain GAS1, hits give low values",0.959
same,normalized growth,"S. cerevisiae deletion strains, locus YNL153C, strain GIM3, hits give low values",0.987
same,normalized growth,"S. cerevisiae deletion strains, locus YNL298W, strain CLA4 (second series), hits give low values",0.961
same,normalized growth,"S. cerevisiae deletion strains, locus YNL322C, strain KRE1, hits give low values",0.996
same,normalized growth,"S. cerevisiae deletion strains, locus YNR030W, strain Alg12, hits give low values",0.983
same,normalized growth,"S. cerevisiae deletion strains, locus YPL055C, strain LGE1, hits give low values",0.971
same,normalized growth,"S. cerevisiae deletion strains, locus YPL241C, strain CIN2, hits give low values",1
same,normalized growth,"S. cerevisiae deletion strains, locus YPR135W, strain CTF4, hits give low values",1.02
same,normalized growth,"S. cerevisiae strains, strain wild type, hits give low values",0.979
